From PubChem BioAssay (NCATS) come the findings set out here.

Each structure is given as a SMILES string. Results filed as inconclusive are left out. Calls of active or inactive are those of the source. Calls follow the shape of the dose curve; as a rule, active = well fitted inhibition curve with a large enough effect; inconclusive = small, poorly fitted or top-dose-only effect; inactive = no such curve, though single readings can be large or run the other way.
Potency is read from the fitted curve at half-maximal effect.

The nature of this assay: Primary fluorescence-based thiol-reactive (MSTI) qHTS assay for identification of artifact compounds. (AID 1845221). Also: nearly all actives have a fitted effect of over 65% in size.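 As to activity change, negative = thiol reactive: thiol-reactive compounds lower the probe fluorescence signal.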 To be noted: MSTI thiol-reactivity probe, 1 h; series mostly up to 53.8 µM; activity change, negative = thiol reactive: at the top concentration. An excerpt:
PI: Alexander Tropsha Ph.D.
UNC Eshelman School of Pharmacy
University of North Carolina, Chapel Hill, North Carolina
Hits from high-throughput screening (HTS) of chemical libraries are often false positives due to their interference with the assay detection technology. In response to this problem, we generated the largest publicly available library of chemical liabilities and developed a free webtool to predict HTS artifacts, both of which are described herein. More specifically, we generated, curated, and integrated HTS datasets for thiol reactivity, redox activity, and luciferase (firefly and nano) activity. Using these curated datasets, we developed and validated several Quantitative Structure-Interference Relationship (QSIR) models to predict nuisance behavior. […] These models were employed for virtual profiling of the National Center for Advancing Translational Science's (NCATS) in-house library, and 256 compounds for each assay were selected for the experimental validation of nuisance behavior. The BA for these external predictions ranged from 58 to 78% for compounds within the applicability domains of the models. […] The models developed in this study, along with aggregation models previously developed by our group (SCAM Detective) were implemented in "Liability Predictor," an online tool which may be used as part of chemical library design or for triaging HTS hits. Both the models and the curated datasets are publicly available at https://liability.mml.unc.edu/.
SEQUENCE No. (e.g., 1, 2, 3, etc.); […] (e.g., Cells, Incubation, Reagent, etc.); VALUE; DESCRIPTION.
1; Reagent; 4 uL; […].
2; Compounds and control; 16 nL; Kalypsis pin tool (Wako USA) equipped with a 1536-well pin head.
4; Detection; Fluorescence, ViewLux microplate reader, 525 nm excitation, 598 nm emission.
NOTES (numbers refer to Sequence numbers above)
1. Assays determining (E)-2-(4-mercaptostyryl)-1,3,3-trimethyl-3H-indol-1-ium (MSTI) reactivity were performed as previously described in the literature with modifications for the quick identification of compounds reacting with thiol. In brief, 4 uL of MSTI or positive control Acetyl-MSTI (final concentrations of 4 uM and 4 uM, respectively) in assay buffer (2% DMSO in 1X PBS pH 7.4) was dispensed into all wells of a 1536-well assay plate (solid-bottom black plate; Greiner Bio One, Monroe, NC).
2. A Wako Pin-tool (Wako Automation, Richmond, VA) was used to transfer 16 nL of compounds (consisting of 7-plates in qHTS format, final concentration range 18.3 nM to 114 uM) or control MLS001163887 (final concentration range 1.22 nM to 40 uM).
3. Plates were centrifuged (121xg, 15 seconds) and incubated for 1 hour at room temperature protected from light.
4. Samples were read for fluorescence (Ex/Em = 525(20)/598(25) nm) on a ViewLux CCD imager (PerkinElmer). Data were normalized to Acetyl-MSTI (0% activity) and MSTI (100% activity) and the resulting percent inhibition data were fitted to a 4-parameter Hill equation using NCATS in-house software.
In general terms: In qHTS, concentration-response curves come from the screen itself.
On to `CC1=NN(c2ccccc2)C(=O)C1`, for which the Potency is 8.44 µM (active). With `NC1(c2ccc(-c3nc4ccn5c(=O)[nH]nc5c4cc3-c3ccccc3)cc2)CCC1`, the “activity change, negative = thiol reactive” value (shortened to “activity change”) is -21.7% (inactive). Still for that read-out and setting: with `CC1(C)[C@H](C(=O)O)N2C(=O)C[C@H]2S1(=O)=O` the figure was -9.45% (inactive); with `CNS(=O)(=O)CCc1ccc2[nH]cc(C3CCN(C)CC3)c2c1`, -11.3% (inactive); with `COc1cc2c(Nc3ccc(Br)cc3F)ncnc2cc1OCC1CCN(C)CC1`, 105% (inactive). Still for that read-out and setting: the value for `CC[C@H](C)C(=O)O[C@H]1C[C@@H](C)C=C2C=C[C@H](C)[C@H](CC[C@@H]3C[C@@H](O)CC(=O)O3)[C@H]21` was 6.51% [at 25.6 µM] (inactive). `O=C(O)CCn1c2c(c3ccccc31)C[C@H](NS(=O)(=O)c1ccc(F)cc1)CC2`: the Potency was 1.68 µM (active). The same measure, in the same setting: the value for `O=P(O)(O)C(O)(Cc1cccnc1)P(=O)(O)O` was “inactive”.

With `COc1cc2ncnc(Nc3cccc(Cl)c3)c2cc1OC`, the “activity change” value is 506% (inactive). Still for that read-out and setting: with `CNC(=O)c1cc(Oc2ccc(NC(=O)Nc3ccc(Cl)c(C(F)(F)F)c3)cc2)ccn1` the figure was 265% (inactive); with `O=C(NCC1CN(c2ccc(N3CCOCC3=O)cc2)C(=O)O1)c1ccc(Cl)s1` (stereo not given), 80.4% (inactive).

On to `CN(C)CCc1c[nH]c2ccc(C[C@H]3COC(=O)N3)cc12`, for which the “activity change” value was -16.7% (inactive).

As to `Nc1nc(F)nc2c1ncn2[C@@H]1O[C@H](CO)[C@@H](O)[C@@H]1O`, the “activity change” value was -12.4% (inactive). `Cc1onc(-c2ccccc2Cl)c1C(=O)N[C@@H]1C(=O)N2[C@@H]1SC(C)(C)[C@@H]2C(=O)O`: the Potency entry is “inactive”.

On to `CC(C(=O)O)c1ccc2c(c1)CC(=O)c1ccccc1S2` (stereo not given), for which the “activity change” value was -2.3% (inactive).
